# In PubChem BioAssay (EPA / NIEHS):
# Results filed as inconclusive are left out. The source made the active and inactive calls. Rule for the calls, unless noted: active = hit-call score of the fitted dose curve at least 0.9, where 1 is the maximum; inconclusive = response in the unintended direction; inactive = score below 0.9.
# Assays:
# [1] = target: Thyroid hormone receptor alpha (Rattus norvegicus) + Thyroid hormone receptor beta (Rattus norvegicus) (UniProt P18113+P63059); test: TOX21_TR_LUC_GH3_Antagonist_Followup: Tox21 GH3 Thyroid Hormone Receptor Antagonism Luciferase Follow-Up Assay (AID 2283942)
# Outline: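 Luminescence read-out (ONE-Glo, 30 min at room temperature) in GH3 reporter cells challenged with 1.0 nM T3 final. Compounds ran at 92 uM to 5nM over 15 concentrations for 24 h; DMSO served as negative control and baseline.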
# [2] = target: THRA (gene 7067) (UniProt P10827); test: TOX21_TRA_COA_Antagonist_Followup_ratio: Tox21 Thyroid Hormone Receptor alpha Antagonism through Coactivator Recruitment Follow-Up Assay, Ratio (AID 2283953)
# Outline: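 GST-TRα LBD 2.5 nM, BSA 0.10%, + cpd; then FITC-SRC-2 peptide 200 nM + Tb-anti-GST Ab 2 nM. TR-FRET ratio 520/495 nm. Norm: DMSO = 0%, T3 = 100%.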
# [3] = TOX21_TRB_BLA_Antagonist_Followup_viability: Viability Assessment in the Tox21 Thyroid Hormone Receptor beta Antagonism Beta-lactamase (BLA) Follow-Up Assay (AID 2283961)
# Outline: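 Viability read as CellTiter-Glo ATP luminescence (loss of signal = cytotoxicity) in the same plates as the TRβ-bla readout. TRβ-LBD/GAL4 UAS-bla HEK293T cells were exposed to compounds, 11 concentrations in triplicate, for 18 h at 37C/5% CO2.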
# [4] = target: Retinoic acid receptor RXR-alpha (Homo sapiens) (UniProt P19793); test: TOX21_TR_RXR_BLA_Antagonist_Followup_ratio: Tox21 Thyroid Hormone Receptor beta Retinoid X Receptor alpha (RXRa) Antagonism Beta-lactamase (BLA) Follow-Up Assay, Ratio (AID 2283972)
# Outline: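 Beta-lactamase reporter readout as cleaved/uncleaved substrate ratio (460:530 nm) after 2 h substrate loading at room temperature. GAL4-RXRa bla HEK293T cells were exposed 16 h at 37C to 11-point compound series; loss of signal scored against DMSO baseline.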
# [5] = TOX21_TR_RXR_BLA_Antagonist_Followup_viability: Viability Assessment in the Tox21 Thyroid Hormone Receptor beta Retinoid X Receptor alpha (RXRa) Antagonism Beta-lactamase (BLA) Follow-Up Assay (AID 2283979)
# Outline: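 RXRa-bla HEK293T cells (2,500/well, phenol red-free DMEM, 2% charcoal-stripped FBS) were attached 5 h, then exposed to compounds at 11 concentrations in triplicate for 16 h at 37C. Viability measured by CellTiter-Glo ATP luminescence, bidirectional fitting versus DMSO.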
# [6] = target: PGR (gene 5241) (UniProt P06401); test: TOX21_PR_BLA_Followup_Antagonist_ratio: Tox21 HEK293 Progesterone Receptor (PR) Antagonism Beta-lactamase Follow-Up Assay, Ratio (AID 2283934);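 note: PR-UAS-bla HEK293T cells stimulated with 1 nM R5020 agonist for 16 hr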
# Outline: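 Readout is the blue/green (ch2/ch1) substrate cleavage ratio after 2 hours at room temperature, following 16 hr co-treatment of PR-bla HEK293T cells with compound and 1nM promegestone. Multiplexed CellTiter-Glo viability flags cytotoxicity; DMSO baseline.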
# [7] = TOX21_PR_BLA_Followup_Agonist_viability: Viability Assessment in the Tox21 HEK293 Progesterone Receptor (PR) Agonism Beta-lactamase Follow-Up Assay (AID 2283935);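 note: signal loss means lower viability so actives are cytotoxic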
# Outline: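 Run multiplexed with the beta-lactamase FRET read, this endpoint measures ATP by CellTiter-Glo luminescence (30 min, room temperature). PR-UAS-bla HEK293T cells received compound 6 hr after plating and were then incubated 16 hr at 37C in 2% stripped serum.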
# [8] = TOX21_PR_BLA_Followup_Antagonist_viability: Viability Assessment in the Tox21 HEK293 Progesterone Receptor (PR) Antagonism Beta-lactamase Follow-Up Assay (AID 2283936);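 note: cells exposed to compound with R5020 agonist for 16 h; hits lower the luminescence signal meaning cytotoxicity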
# Outline: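 PR-UAS-bla HEK293T cells in medium with 2% charcoal-stripped FBS were treated with compounds plus R5020 for 16 hr at 37C. After the beta-lactamase read, CellTiter-Glo was added to the same wells and luminescence read after 30 min at room temperature.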
# [9] = TOX21_PR_LUC_Followup_Antagonist_viability: Viability Assessment in the Tox21 HEK293 Progesterone Receptor (PR) Antagonism Luciferase Follow-Up Assay (AID 2283940)
# Outline: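 Viability counter-readout: cellular ATP measured by luciferase luminescence after 16 h compound exposure at 37C of HEK293-PR-A-luc cells, which had been cultured in charcoal-stripped serum and seeded 5 h beforehand.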
# [10] = TOX21_PR_LUC_Followup_Agonist_viability: Viability Assessment in the Tox21 HEK293 Progesterone Receptor (PR) Agonism Luciferase Follow-Up Assay (AID 2283941);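 note: loss of signal means cytotoxicity so actives lower viability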
# Outline: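 Cytotoxicity counter-readout in the PR-A luciferase reporter line HEK293, with 16 h compound exposure at 37C after cells were cultured in charcoal-stripped serum. Cellular ATP quantified by CellTiter-Glo luminescence.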
# [11] = target: THRB (gene 7068) (UniProt P10828); test: TOX21_TRB_COA_Antagonist_Followup_ratio: Tox21 Thyroid Hormone Receptor beta Antagonism through Coactivator Recruitment Follow-Up Assay, Ratio (AID 2283967)
# Outline: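 GST-TRb LBD 5.0 nM + 0.10% BSA, compound added; fluorescein-SRC-2 peptide 200 nM, Tb-anti-GST Ab 2 nM. TR-FRET, ex 340 / em 520:495 ratio. Norm: DMSO 0%, T3 100%.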
# [12] = CCTE_Harrill_HTTr_Viability_MCF7: CCTE's 6-hour Cell Viability Assessment for the High-Throughput Transcriptomics (HTTr) Platform, in MCF-7 cells cultured in DMEM + 10% fetal bovine serum, Harrill Lab (AID 2284010; active = hit-call score of the fitted dose curve at least 0.9, where 1 is the maximum; inactive = score below 0.9)
# Outline: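 Propidium iodide exclusion, imaged by high-content analysis, gauged viability after a six-hour exposure across eight concentrations. Cells were MCF-7 grown in DMEM with 10% fetal bovine serum; fits run in both directions against DMSO.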
# [13] = CCTE_Harrill_HTTr_Apoptosis_MCF7: CCTE's 6-hour Apoptosis Assessment for the High-Throughput Transcriptomics (HTTr) Platform, in MCF-7 cells cultured in DMEM + 10% fetal bovine serum, Harrill Lab (AID 2284011; active = hit-call score of the fitted dose curve at least 0.9, where 1 is the maximum; inactive = score below 0.9)
# Outline: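 Read-out: CellEvent Caspase 3/7 Green signal by high content imaging, gain-of-signal indicating apoptosis. MCF-7 cells, DMEM + 10% FBS, eight-point dilution series, 6 h exposure. Curves fitted bidirectionally relative to DMSO negative control.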
# Sequence of THRA (gene 7067) (P10827 whole entry, looked up, the tested form may be a part): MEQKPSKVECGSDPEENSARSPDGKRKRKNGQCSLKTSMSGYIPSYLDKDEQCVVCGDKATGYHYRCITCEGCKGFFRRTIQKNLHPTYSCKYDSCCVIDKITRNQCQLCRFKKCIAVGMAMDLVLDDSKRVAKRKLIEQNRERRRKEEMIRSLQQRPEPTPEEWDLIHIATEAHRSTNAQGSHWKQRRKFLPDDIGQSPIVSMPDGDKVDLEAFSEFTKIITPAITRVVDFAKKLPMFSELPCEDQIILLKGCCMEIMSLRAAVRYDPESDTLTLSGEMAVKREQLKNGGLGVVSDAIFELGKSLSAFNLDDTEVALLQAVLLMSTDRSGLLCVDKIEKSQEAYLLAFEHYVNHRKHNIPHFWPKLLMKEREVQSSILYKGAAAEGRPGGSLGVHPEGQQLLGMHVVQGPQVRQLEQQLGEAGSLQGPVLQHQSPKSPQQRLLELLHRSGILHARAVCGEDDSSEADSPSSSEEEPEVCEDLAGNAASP
# Sequence of THRB (gene 7068) (P10828 whole entry, looked up, the tested form may be a part): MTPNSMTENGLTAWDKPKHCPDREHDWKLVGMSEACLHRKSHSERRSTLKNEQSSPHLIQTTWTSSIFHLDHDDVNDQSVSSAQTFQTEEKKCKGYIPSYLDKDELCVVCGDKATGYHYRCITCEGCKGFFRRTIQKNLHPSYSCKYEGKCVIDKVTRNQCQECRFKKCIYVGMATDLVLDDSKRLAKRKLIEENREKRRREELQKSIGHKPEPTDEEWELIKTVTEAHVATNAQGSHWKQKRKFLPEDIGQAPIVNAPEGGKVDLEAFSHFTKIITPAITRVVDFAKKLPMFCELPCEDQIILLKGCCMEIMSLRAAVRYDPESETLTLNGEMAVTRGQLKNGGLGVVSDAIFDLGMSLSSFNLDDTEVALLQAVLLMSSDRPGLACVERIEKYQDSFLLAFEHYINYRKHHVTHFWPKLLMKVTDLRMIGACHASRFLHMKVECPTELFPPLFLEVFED
# Sequence of PGR (gene 5241) (P06401 whole entry, looked up): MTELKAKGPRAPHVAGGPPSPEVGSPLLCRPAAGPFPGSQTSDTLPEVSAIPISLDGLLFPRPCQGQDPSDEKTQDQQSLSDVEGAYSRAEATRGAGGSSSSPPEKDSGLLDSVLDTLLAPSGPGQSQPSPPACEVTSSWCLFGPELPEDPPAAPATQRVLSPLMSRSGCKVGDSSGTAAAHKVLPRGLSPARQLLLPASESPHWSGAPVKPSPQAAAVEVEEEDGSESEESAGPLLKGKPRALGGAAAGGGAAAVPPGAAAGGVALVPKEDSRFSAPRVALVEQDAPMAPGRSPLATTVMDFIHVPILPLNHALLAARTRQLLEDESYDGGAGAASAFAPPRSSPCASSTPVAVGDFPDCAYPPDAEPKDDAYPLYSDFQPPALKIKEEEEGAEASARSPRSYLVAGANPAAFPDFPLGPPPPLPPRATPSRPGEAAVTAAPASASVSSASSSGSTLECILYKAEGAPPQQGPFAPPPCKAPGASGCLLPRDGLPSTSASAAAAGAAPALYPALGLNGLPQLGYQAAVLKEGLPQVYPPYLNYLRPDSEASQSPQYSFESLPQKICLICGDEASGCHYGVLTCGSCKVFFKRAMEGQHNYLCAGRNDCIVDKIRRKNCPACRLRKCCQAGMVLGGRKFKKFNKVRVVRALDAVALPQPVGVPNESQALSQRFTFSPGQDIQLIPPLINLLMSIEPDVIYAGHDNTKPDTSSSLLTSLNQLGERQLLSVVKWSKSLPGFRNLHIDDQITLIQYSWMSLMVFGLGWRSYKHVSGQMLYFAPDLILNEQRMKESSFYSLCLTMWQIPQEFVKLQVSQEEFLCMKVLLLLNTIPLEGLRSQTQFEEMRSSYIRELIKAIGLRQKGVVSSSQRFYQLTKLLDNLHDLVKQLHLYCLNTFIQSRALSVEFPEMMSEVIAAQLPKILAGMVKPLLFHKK
# Sequence of Retinoic acid receptor RXR-alpha (Homo sapiens) (P19793 whole entry, looked up, the tested form may be a part): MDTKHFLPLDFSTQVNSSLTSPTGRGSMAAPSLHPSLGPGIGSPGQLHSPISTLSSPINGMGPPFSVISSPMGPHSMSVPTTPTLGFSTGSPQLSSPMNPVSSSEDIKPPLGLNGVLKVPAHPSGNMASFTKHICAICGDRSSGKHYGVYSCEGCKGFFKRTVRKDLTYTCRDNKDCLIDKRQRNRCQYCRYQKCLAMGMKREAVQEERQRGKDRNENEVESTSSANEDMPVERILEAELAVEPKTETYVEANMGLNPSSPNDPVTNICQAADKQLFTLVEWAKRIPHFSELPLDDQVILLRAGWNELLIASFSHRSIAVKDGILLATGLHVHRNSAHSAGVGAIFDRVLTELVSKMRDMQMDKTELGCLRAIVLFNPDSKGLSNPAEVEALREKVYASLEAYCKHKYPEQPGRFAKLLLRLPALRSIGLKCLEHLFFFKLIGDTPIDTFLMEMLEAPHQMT
smiles,measurement,setting,value
COc1ccc2c(c1)N(C[C@H](C)CN(C)C)c1ccccc1S2,AC50,[1],2.79 µM (active)
same,outcome,[2],inactive
same,outcome,[3],inactive
same,outcome,[4],inactive
same,outcome,[5],inactive
COC(=O)C1=C(C)NC(C)=C(C(=O)OC(C)C)C1c1cccc2nonc12 (centres undefined),AC50,[6],19.4 µM (active)
same,outcome,[7],inactive
same,outcome,[8],inactive
same,outcome,[9],inactive
same,outcome,[10],inactive
CC(=O)OCC(=O)[C@H]1CC[C@H]2[C@@H]3CCC4=CC(=O)CC[C@]4(C)[C@H]3CC[C@]12C,outcome,[6],inactive
same,outcome,[7],inactive
same,outcome,[8],inactive
same,outcome,[9],inactive
same,outcome,[10],inactive
same,outcome,[1],inactive
same,outcome,[2],inactive
same,outcome,[11],inactive
same,outcome,[5],inactive
COC(=O)Nc1nc2ccc(S(=O)c3ccccc3)cc2[nH]1 (centres undefined),outcome,[1],inactive
same,outcome,[2],inactive
same,outcome,[3],inactive
same,outcome,[11],inactive
same,outcome,[4],inactive
same,outcome,[5],inactive
same,outcome,[12],inactive
same,outcome,[13],inactive
C#C[C@]1(O)CC[C@H]2[C@@H]3CCC4=C(CCC(=O)C4)[C@H]3CC[C@@]21C,outcome,[1],inactive
same,outcome,[2],inactive
same,outcome,[3],inactive
same,outcome,[11],inactive
same,outcome,[5],inactive
C[C@]12CCC(=O)C=C1CC[C@H]1[C@@H]3CC[C@](O)(C(=O)CO)[C@@]3(C)C[C@H](O)[C@@]12F,outcome,[6],inactive
same,outcome,[7],inactive
same,outcome,[8],inactive
same,outcome,[10],inactive
Clc1ccccc1CN1CCc2sccc2C1,outcome,[7],inactive
same,outcome,[8],inactive
same,outcome,[9],inactive
same,outcome,[10],inactive
C/C=C(/C(=C/C)c1ccc(OC(C)=O)cc1)c1ccc(OC(C)=O)cc1,AC50,[6],9.64 µM (active)
same,outcome,[7],inactive
same,outcome,[8],inactive
same,outcome,[9],inactive
C[C@@H]1C[C@H]2[C@@H]3CCC4=CC(=O)C=C[C@]4(C)[C@@]3(F)[C@@H](O)C[C@]2(C)[C@@]1(O)C(=O)COC(=O)c1ccncc1,outcome,[6],inactive
same,outcome,[7],inactive
same,outcome,[8],inactive
same,outcome,[9],inactive
same,outcome,[10],inactive
CCN(CC)CC(=O)OCC(=O)[C@@]1(O)CC[C@H]2[C@@H]3CCC4=CC(=O)CC[C@]4(C)[C@H]3[C@@H](O)C[C@@]21C,outcome,[6],inactive
same,outcome,[7],inactive
same,outcome,[8],inactive
same,outcome,[9],inactive
same,outcome,[10],inactive
CCC(=O)O[C@]1(C(=O)COC)[C@@H](C)C[C@H]2[C@@H]3CCC4=CC(=O)C=C[C@]4(C)C3(F)[C@@H](O)C[C@@]21C (some centres undefined),outcome,[6],inactive
same,outcome,[7],inactive
same,outcome,[8],inactive
same,outcome,[9],inactive
same,outcome,[10],inactive
